Values joined by “and” are separate entries in the source; they are usually repeats but may differ in a detail not shown here. Equal entries are not always repeated. Results filed as inconclusive are left out. The source holds several records for some structures; these can differ, active in one and inactive in another. Active and inactive are the calls of the source. Unless noted, calls follow the shape of the dose curve; as a rule, active = well fitted curve in the direction sought with a large enough effect; inconclusive = small, poorly fitted or top-dose-only effect, or another doubt; inactive = no such curve, though single readings can be large; an effect the other way counts as inactive or inconclusive.
How the values were obtained:
[1] = AP1 Signaling Pathway (AID 357; active = well fitted curve in either direction with a large enough effect, not every such curve was filed as active;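 also: ME-180 reporter cells stimulated with EGF at its EC50 level; % is scaled to controls: 0 for no effect and ±100 for the full control effect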); details: ME-180 AP-1-bla reporter, EGF-induced, beta-lactamase ratio, 5 h
Procedure, shortened: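 AP-1-bla ME-180 cells, Opti-MEM + 0.5% dialyzed FBS, plated overnight 37 °C. Cpd titration + EC50 EGF, 5 h 37 °C. CCF4 2.5 h RT; ex 405, em 460/530 ratio → %activity, AC50.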

[2] = target: Cytochrome P450 1A2 (Homo sapiens) (UniProt P05177); test: p450-cyp1a2 (AID 410; calls by dose curve; also: potency is read from the fitted curve at half-maximal effect;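 as to activity change, negative = inhibition: -100% = full effect of reference inhibitor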)
Cytochrome P450 1A2 (Homo sapiens), sequence (P05177 whole entry, looked up): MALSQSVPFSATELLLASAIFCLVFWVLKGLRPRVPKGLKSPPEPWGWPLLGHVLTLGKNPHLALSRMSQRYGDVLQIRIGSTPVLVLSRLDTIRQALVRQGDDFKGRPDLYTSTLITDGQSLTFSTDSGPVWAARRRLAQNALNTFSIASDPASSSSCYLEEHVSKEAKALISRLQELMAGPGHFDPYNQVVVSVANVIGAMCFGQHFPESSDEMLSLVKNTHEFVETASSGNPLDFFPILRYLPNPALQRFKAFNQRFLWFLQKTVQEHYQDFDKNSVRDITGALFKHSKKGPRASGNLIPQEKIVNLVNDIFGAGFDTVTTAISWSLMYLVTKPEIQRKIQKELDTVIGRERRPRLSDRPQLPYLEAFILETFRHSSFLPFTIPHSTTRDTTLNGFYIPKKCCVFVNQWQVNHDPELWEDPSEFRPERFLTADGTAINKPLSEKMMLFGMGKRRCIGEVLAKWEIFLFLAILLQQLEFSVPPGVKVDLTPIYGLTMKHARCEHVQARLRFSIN
Procedure, shortened: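 Human CYP1A2 (20nM) demethylated Luciferin-ME at its Km (100uM) in 100mM KPO4. After 10 min compound preincubation, NADPH regeneration ran the reaction 60 min at room temperature. Luciferin was read by luminescence, normalized to 57 uM furafylline.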

[3] = NFAT Signaling Pathway (AID 444; active = well fitted curve in either direction with a large enough effect, not every such curve was filed as active;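 also: carbachol stimulus at about its EC50 of 1 µM final; % is scaled to controls: 0 for no effect and ±100 for the full control effect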); details: Jurkat NFAT-bla M1, carbachol, beta-lactamase ratio, 5 h
Procedure, shortened: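 Jurkat cells carrying an NFAT-driven β-lactamase reporter and co-transfected muscarinic M1 receptor were treated with compound plus carbachol (1 uM final, an EC50 level) for 5 h at 37 °C. CCF4 loading followed for 1 h at RT; 460/530 nm ratio gave %activity.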

[4] = Stat Signaling Pathway (AID 446; active = well fitted curve in either direction with a large enough effect, not every such curve was filed as active;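 also: ME-180 cervical cancer cells given 40 pM IL-6 alongside compound; SIE-controlled beta-lactamase reporter measured as 460/530 nm FRET emission ratio; % is scaled to controls: 0 for no effect and ±100 for the full control effect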); details: ME-180 SIE beta-lactamase reporter, IL-6 stimulated, 5 h
Procedure, shortened: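 Screening format detects activators and inhibitors alike: ME-180 SIE-bla cells stimulated at 40 pM IL-6 for 5 hrs with compound, then dual-emission beta-lactamase read at 405 nm excitation.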

[5] = target: Glucocorticoid receptor (Homo sapiens) (UniProt P04150); test: GR-GFP Redistribution (AID 450;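 active = compounds whose dose series gives a full or clear partial fitted curve of increased nuclear translocation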; also: potency is read from the fitted curve at half-maximal effect); details: U2OS GR-GFP nuclear translocation, laser cytometry, 2 h
Glucocorticoid receptor (Homo sapiens), sequence (P04150 whole entry, looked up, the tested form may be a part): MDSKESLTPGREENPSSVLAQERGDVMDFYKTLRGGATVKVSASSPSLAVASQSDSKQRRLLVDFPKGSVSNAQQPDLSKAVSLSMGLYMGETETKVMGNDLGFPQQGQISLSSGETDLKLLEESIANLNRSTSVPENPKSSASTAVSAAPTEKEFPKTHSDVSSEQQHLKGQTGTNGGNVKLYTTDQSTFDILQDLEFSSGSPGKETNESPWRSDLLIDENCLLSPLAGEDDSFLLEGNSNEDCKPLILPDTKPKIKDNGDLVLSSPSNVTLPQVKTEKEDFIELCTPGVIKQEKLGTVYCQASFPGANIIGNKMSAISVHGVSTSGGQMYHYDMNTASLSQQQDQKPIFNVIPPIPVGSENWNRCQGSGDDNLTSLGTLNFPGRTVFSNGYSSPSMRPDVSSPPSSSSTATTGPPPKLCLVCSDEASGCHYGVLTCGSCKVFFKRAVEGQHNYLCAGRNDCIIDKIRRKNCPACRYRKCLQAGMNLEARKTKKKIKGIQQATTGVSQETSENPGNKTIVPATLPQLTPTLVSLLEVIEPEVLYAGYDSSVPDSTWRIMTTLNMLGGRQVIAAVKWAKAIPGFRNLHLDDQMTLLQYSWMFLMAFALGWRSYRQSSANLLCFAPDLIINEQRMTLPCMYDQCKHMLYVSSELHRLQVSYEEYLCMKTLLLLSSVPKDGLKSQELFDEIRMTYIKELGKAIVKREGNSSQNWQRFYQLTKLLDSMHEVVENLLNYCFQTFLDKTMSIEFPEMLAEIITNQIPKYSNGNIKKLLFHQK

[6] = target: Glucocorticoid receptor (Homo sapiens) (UniProt P04150); test: GR-EFC Redistribution (AID 451; calls by dose curve; also: potency is read from the fitted curve at half-maximal effect); details: CHO-K1 GR-EFC translocation, beta-gal luminescence, 2 h
Procedure, shortened: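 CHO-K1 cells stably expressing nuclear-localized β-gal enzyme acceptor and GR fused C-terminally to the enzyme donor fragment; ligand-driven nuclear translocation restores β-gal by complementation. Compounds titrated up to 46 uM final, 2 h at 37 °C; luminescence read.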

[7] = target: Mitogen-activated protein kinase 10 (Mus musculus) (UniProt Q61831); test: JNK3 AlphaScreen Assay (AID 530; active = well fitted curve in either direction with a large enough effect, not every such curve was filed as active;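 also: kinase came from lysate of stimulated human HepG2 cells; signal reports phosphorylation of biotinylated GST-cJun 1-79 at Ser73 with 10 µM ATP; % is scaled to controls: 0 for no effect and ±100 for the full control effect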)
Procedure, shortened: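 JNK3 came from HepG2 lysates pre-activated with IL-1beta and TNF-alpha and phosphorylated biotinylated GST-cJun (1-79) at 10 uM ATP, pH 7.6, room temperature. Compounds were titrated. AlphaScreen signal used anti-phospho-cJun (Ser73) antibody.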

[8] = target: 3',5'-cyclic-AMP phosphodiesterase 4B (Homo sapiens) (UniProt Q07343); test: qHTS Assay for Inhibitors of PDE-IV (AID 607; active = well fitted activation curve with a large enough effect in the main read-out, with a control signal flat, not every such curve was filed as active; also: % of control where 0% means no effect)
3',5'-cyclic-AMP phosphodiesterase 4B (Homo sapiens), sequence (Q07343 whole entry, looked up): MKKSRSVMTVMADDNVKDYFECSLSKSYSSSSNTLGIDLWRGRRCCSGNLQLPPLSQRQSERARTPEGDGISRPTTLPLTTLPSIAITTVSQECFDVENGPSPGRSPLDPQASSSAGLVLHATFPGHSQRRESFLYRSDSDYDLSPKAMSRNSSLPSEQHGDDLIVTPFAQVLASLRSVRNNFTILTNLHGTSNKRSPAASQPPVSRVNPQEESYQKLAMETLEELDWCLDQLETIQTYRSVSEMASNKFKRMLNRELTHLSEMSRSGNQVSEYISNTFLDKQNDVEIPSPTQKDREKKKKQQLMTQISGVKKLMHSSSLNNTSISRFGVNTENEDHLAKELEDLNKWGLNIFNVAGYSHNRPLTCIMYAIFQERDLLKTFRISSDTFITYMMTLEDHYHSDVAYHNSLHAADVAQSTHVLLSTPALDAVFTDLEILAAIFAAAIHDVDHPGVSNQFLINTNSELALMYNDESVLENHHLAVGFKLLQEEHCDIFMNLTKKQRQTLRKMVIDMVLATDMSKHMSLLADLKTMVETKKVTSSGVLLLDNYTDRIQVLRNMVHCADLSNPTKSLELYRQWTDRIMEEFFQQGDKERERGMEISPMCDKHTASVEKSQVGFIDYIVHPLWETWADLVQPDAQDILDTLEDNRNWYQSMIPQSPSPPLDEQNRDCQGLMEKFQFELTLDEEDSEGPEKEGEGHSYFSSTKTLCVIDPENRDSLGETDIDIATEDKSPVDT
Procedure, shortened: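 The readout is membrane depolarisation from a cAMP-sensing CNG channel, detected with a potential dye at ex 535/em 590. Cells were HEK293-derived (endogenous PDE-IV) at 1000 cells/well, titrated up to 22.9 uM final.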

[9] = qHTS Assay for Lipid Storage Modulators (AID 1519; calls by dose curve); details: Drosophila S3 cells, BODIPY lipid droplet/cell ratio, laser cytometry, cells loaded with oleic acid; for activity change, negative = inhibition: at 25.7 µM (top of the series)
Procedure, shortened: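 Cells seeded at 5,000 per well were treated with compounds over a concentration series and loaded with oleic acid (400 uM, as added). Lipid droplet fluorescence (488 nm excitation, 500-530 nm channel) was read by laser-scanning cytometry and normalized to 20 uM Triacsin C.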

[10] = target: ATP-dependent 6-phosphofructokinase (Trypanosoma brucei brucei) (UniProt O15648); test: qHTS Assay to Find Inhibitors of T. brucei phosphofructokinase: hit validation (AID 492961)
ATP-dependent 6-phosphofructokinase (Trypanosoma brucei brucei), sequence (O15648 whole entry, looked up): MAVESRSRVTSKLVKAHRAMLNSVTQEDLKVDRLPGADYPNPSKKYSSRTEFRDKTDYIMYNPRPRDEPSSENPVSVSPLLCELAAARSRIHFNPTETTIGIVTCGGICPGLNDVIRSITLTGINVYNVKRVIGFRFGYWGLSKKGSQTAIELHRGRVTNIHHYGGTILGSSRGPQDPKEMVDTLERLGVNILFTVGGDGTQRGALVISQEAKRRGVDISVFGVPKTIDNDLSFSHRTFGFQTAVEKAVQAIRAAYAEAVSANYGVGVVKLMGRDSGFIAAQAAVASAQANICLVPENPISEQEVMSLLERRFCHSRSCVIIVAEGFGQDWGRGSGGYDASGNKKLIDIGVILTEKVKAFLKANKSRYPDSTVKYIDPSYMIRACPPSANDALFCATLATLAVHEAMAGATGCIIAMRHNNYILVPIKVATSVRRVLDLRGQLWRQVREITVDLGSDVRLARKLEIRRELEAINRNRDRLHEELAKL
Procedure, shortened: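 Reaction: 0.1 M triethanolamine pH 8.0, 5 mM MgCl2, F6P 0.5 mM, ATP 0.1 mM, PFK 1.25 nM, 45 min RT. Read-out: ADP-Glo luminescence. Analysis: concentration-response fits, classed by r2 and efficacy.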

[11] = target: Ubiquitin carboxyl-terminal hydrolase 1 (Homo sapiens) (UniProt O94782); test: Inhibitors of USP1/UAF1: Pilot qHTS (AID 504865);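 also: rhodamine fluorescence freed from ubiquitin-rhodamine substrate followed over time; top concentration of the series differs between compounds; % is scaled to controls: 0 for no effect and ±100 for the full control effect; nearly all actives have a fitted effect of over 35% in size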
Ubiquitin carboxyl-terminal hydrolase 1 (Homo sapiens), sequence (O94782 whole entry, looked up): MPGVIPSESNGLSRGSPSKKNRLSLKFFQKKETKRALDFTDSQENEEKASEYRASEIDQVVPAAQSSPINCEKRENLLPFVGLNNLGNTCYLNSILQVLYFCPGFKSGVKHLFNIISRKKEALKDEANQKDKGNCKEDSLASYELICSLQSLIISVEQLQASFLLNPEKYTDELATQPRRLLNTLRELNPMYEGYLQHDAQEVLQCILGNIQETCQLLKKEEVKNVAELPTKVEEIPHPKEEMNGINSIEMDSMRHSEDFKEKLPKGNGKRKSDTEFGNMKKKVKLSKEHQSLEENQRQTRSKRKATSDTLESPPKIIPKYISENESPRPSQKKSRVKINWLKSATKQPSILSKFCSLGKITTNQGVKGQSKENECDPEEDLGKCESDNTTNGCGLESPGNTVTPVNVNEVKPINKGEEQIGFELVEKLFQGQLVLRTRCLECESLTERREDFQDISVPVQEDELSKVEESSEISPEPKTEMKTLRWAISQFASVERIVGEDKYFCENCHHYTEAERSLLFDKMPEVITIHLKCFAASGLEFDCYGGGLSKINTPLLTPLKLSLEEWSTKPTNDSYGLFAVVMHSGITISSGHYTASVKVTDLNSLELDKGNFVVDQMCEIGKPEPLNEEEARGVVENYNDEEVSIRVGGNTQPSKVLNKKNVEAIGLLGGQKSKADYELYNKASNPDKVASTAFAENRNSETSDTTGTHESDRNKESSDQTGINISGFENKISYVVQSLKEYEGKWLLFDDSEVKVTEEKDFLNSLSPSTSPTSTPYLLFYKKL
Procedure, shortened: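 Kinetic fluorescence assay: 1nM USP1/UAF1, 15 min compound preincubation, then 150nM Ub-Rho; 480/540 nm.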

[12] = qHTS profiling for inhibitors of Plasmodium falciparum proliferation (AID 504749);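 also: 0% = DMSO vehicle and full inhibition = artemisinin control; nearly all actives have a fitted effect of over 60% in size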; details: P. falciparum in erythrocytes, SYBR Green DNA, 72 h
Procedure, shortened: (§1)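 P. falciparum-infected erythrocytes (0.3% parasitemia, 2.5% hematocrit final) were exposed to compounds for 72 h at 37 C in 5% CO2, then lysed with SYBR Green buffer overnight at room temperature; parasite DNA fluorescence was normalized to artemisinin and DMSO controls.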

[13] = system: AS120; test: as above; details: P. falciparum in erythrocytes, SYBR Green DNA, 72 h; series mostly up to 28.7 µM
Procedure, shortened: as §1

[14] = system: CP238; test: as above; details: P. falciparum in erythrocytes, SYBR Green DNA, 72 h; series mostly up to 12.8 µM
Procedure, shortened: as §1

[15] = system: CP250; test: as above; details: P. falciparum in erythrocytes, SYBR Green DNA, 72 h; series mostly up to 12.8 µM
Procedure, shortened: as §1

[16] = system: CP262; test: as above; details: P. falciparum in erythrocytes, SYBR Green DNA, 72 h; series mostly up to 12.8 µM
Procedure, shortened: as §1

[17] = system: CP265; test: as above; details: P. falciparum in erythrocytes, SYBR Green DNA, 72 h; series mostly up to 12.8 µM
Procedure, shortened: as §1

[18] = system: FAB9; test: as above; details: P. falciparum in erythrocytes, SYBR Green DNA, 72 h; series mostly up to 12.8 µM
Procedure, shortened: as §1

[19] = system: JCK; test: as above; details: P. falciparum in erythrocytes, SYBR Green DNA, 72 h; series mostly up to 12.8 µM
Procedure, shortened: as §1

[20] = system: PC49; test: as above; details: P. falciparum in erythrocytes, SYBR Green DNA, 72 h; series mostly up to 12.8 µM
Procedure, shortened: as §1

[21] = at 7.69 µM (top of the series) unless noted
[22] = measured here: cell count channel max response
[23] = measured here: lipid channel max response
[24] = at 12.8 µM (top of the series), parasite line A
[25] = at 12.8 µM (top of the series), parasite line B
[26] = at 28.7 µM (top of the series), parasite line A
[27] = at 28.7 µM (top of the series), parasite line B

CN[C@@H]1[C@H](O[C@@H]2O[C@H](CO)[C@@H](N)[C@H](O)[C@@H]2O)O[C@H]2C[C@@H](N)[C@@H](O[C@H]3[C@@H](O)[C@H](O)[C@H](N)C[C@@H]3N)O[C@H]2[C@H]1O
inactive: activity change, negative = inhibition [1, 21] 3.97% [at 17.2 µM] | Potency [2] | activity change, negative = inhibition [3, 21] -18% [at 17.2 µM] | activity, negative = inhibition [4, 21] -2.35% [at 17.2 µM] | Potency [5] > 20.6 µM | Potency [6] > 20.6 µM | Potency [7] | Potency [8] | activity change, negative = inhibition [9] -1.23% | outcome [10] | Potency [11] | activity, negative = inhibition [12, 24] -1.02% | activity, negative = inhibition [12, 25] -5.91% | Potency [13] | Potency [14] | Potency [15] | Potency [16] | Potency [17] | Potency [18] | Potency [19] | Potency [20]
-11.9%: max response [9, 23]
-10.4%: max response [9, 22]

CC(C)COC[C@H](CN(Cc1ccccc1)c1ccccc1)N1CCCC1
-16.9%: max response [9, 22]
inactive: activity change, negative = inhibition [1, 21] 15.1% [at 38 µM] | activity change, negative = inhibition [3, 21] -5.29% [at 38 µM] | activity, negative = inhibition ([4]; at 17.2 µM (top of the series)) -1.52% | activity, negative = inhibition ([4]; at 38 µM (top of the series)) -10.2% | Potency [5] > 46 µM and > 20.6 µM | Potency [6] > 46 µM and > 20.6 µM | Potency [7] | Potency [8] | activity change, negative = inhibition [9] -12.4% | Potency [11]
-26.5%: max response [9, 23]
inactive and 12.6 µM (active): Potency [2]

NC(=O)OC[C@H](O)COc1ccc(Cl)cc1
active: Potency [2] 10 µM
inactive: activity change, negative = inhibition [1, 21] -4.9% [at 17.2 µM] | activity change, negative = inhibition [3, 21] -9.21% [at 17.2 µM] | activity, negative = inhibition [4, 21] 14.1% [at 17.2 µM] | Potency [5] > 20.6 µM | Potency [6] > 20.6 µM | Potency [7] | Potency [8] | activity change, negative = inhibition [9] -1.93% | outcome [10] | activity, negative = inhibition [12, 24] -2.39% | activity, negative = inhibition [12, 25] -7.73% | Potency [13] | Potency [14] | Potency [15] | Potency [16] | Potency [17] | Potency [18] | Potency [19] | Potency [20]
12%: max response [9, 23]
14%: max response [9, 22]

CC(=O)N(CC(O)CN(C(C)=O)c1c(I)c(C(=O)NC[C@@H](O)CO)c(I)c(C(=O)NC[C@@H](O)CO)c1I)c1c(I)c(C(=O)NC[C@@H](O)CO)c(I)c(C(=O)NC[C@@H](O)CO)c1I
inactive: activity change, negative = inhibition [1, 21] 2.7% [at 17.2 µM] | Potency [2] | activity change, negative = inhibition [3, 21] -2.76% [at 17.2 µM] | activity, negative = inhibition [4, 21] 4.45% [at 17.2 µM] | Potency [5] > 20.6 µM | Potency [6] > 20.6 µM | Potency [7] | Potency [8] | activity change, negative = inhibition [9] 0.967% | outcome [10] | Potency [11] | activity, negative = inhibition [12, 24] 5.56% | activity, negative = inhibition [12, 25] 6.47% | Potency [13] | Potency [14] | Potency [15] | Potency [16] | Potency [17] | Potency [18] | Potency [19] | Potency [20]
-17.3%: max response [9, 22]
-18.3%: max response [9, 23]

COCCc1ccc(OC[C@H](O)CNC(C)C)cc1
10.9%: max response [9, 22]
inactive: activity change, negative = inhibition ([1]; at 17.2 µM (top of the series)) 15.8% | activity change, negative = inhibition ([1]; at 38 µM (top of the series)) 13.6% | activity change, negative = inhibition ([3]; at 17.2 µM (top of the series)) 1.88% | activity change, negative = inhibition ([3]; at 38 µM (top of the series)) -1.17% | activity, negative = inhibition ([4]; at 17.2 µM (top of the series)) -1.97% | activity, negative = inhibition ([4]; at 38 µM (top of the series)) 13.4% | Potency [5] > 46 µM and > 20.6 µM | Potency [6] > 46 µM and > 20.6 µM | Potency [7] | Potency [8] | activity change, negative = inhibition [9] 1.2% | outcome [10] | Potency [11] | activity, negative = inhibition [12, 26] 13.1% | activity, negative = inhibition [12, 27] 3.39% | Potency [13] | Potency [14] | Potency [15] | Potency [16] | Potency [17] | Potency [18] | Potency [19] | Potency [20]
11.2%: max response [9, 23]

CN(N=O)C(=O)N[C@H]1[C@@H](O)[C@H](O)[C@H](CO)O[C@@H]1O
-12.9%: max response [9, 23]
-12.1%: max response [9, 22]
inactive: activity change, negative = inhibition [1, 21] 22% [at 17.2 µM] | Potency [2] | activity change, negative = inhibition [3, 21] 5.2% [at 17.2 µM] | activity, negative = inhibition [4, 21] -4.53% [at 17.2 µM] | Potency [5] > 20.6 µM | Potency [6] > 20.6 µM | Potency [7] | Potency [8] | activity change, negative = inhibition [9] -1.88% | outcome [10] | Potency [11] | activity, negative = inhibition [12, 24] 2.49% | activity, negative = inhibition [12, 25] 8.62% | Potency [13] | Potency [14] | Potency [15] | Potency [16] | Potency [17] | Potency [18] | Potency [19] | Potency [20]

OCCN1CCN(CC/C=C2\c3ccccc3Sc3ccc(C(F)(F)F)cc32)CC1
inactive: activity change, negative = inhibition ([1]; at 17.2 µM (top of the series)) 16.2% | activity change, negative = inhibition ([1]; at 38 µM (top of the series)) 29.4% | activity, negative = inhibition ([4]; at 17.2 µM (top of the series)) 5.96% | activity, negative = inhibition ([4]; at 38 µM (top of the series)) -10.3% | Potency [5] > 46 µM and > 20.6 µM | Potency [6] > 46 µM and > 20.6 µM | Potency [7] | Potency [8] | activity change, negative = inhibition [9] -3.77% | Potency [11]
active: Potency [2] 7.94 µM and 5.01 µM
-13.1%: max response [9, 22]
-14.8%: max response [9, 23]

CC[C@H](NC(C)C)[C@H](O)c1ccc(O)c(O)c1
-11.2%: max response [9, 23]
inactive: activity change, negative = inhibition ([1]; at 17.2 µM (top of the series)) -20.6% | activity change, negative = inhibition ([1]; at 38 µM (top of the series)) -15.3% | activity change, negative = inhibition [3, 21] -6.46% [at 17.2 µM] | activity, negative = inhibition ([4]; at 17.2 µM (top of the series)) 3.17% | activity, negative = inhibition ([4]; at 38 µM (top of the series)) -26.1% | Potency [7] | Potency [8] | activity change, negative = inhibition [9] -0.896% | outcome [10] | Potency [11] | activity, negative = inhibition [12, 26] 4.3% | activity, negative = inhibition [12, 27] -2.19% | Potency [13] | Potency [14] | Potency [16] | Potency [17] | Potency [18] | Potency [19] | Potency [20]
-4.02%: max response [9, 22]
